Sampled rows, rich in hits. Any-hit rate of the full collection: about 3.7%.
AF4-AF9 inh – MLL-AF4/AF9 protein interaction inhibition | P42568 | AlphaScreen, biotin-AF4 peptide binding to FLAG-AF9 | inhibition, % at 10 µM | actives 0.47% (n = 350,000);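 active means every replicate reaching a set inhibition limit, whatever the replicate mean, cut at about 25% in these data; inconclusive means mean inhibition reaches that limit but some replicates miss it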;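 further: 0% = plate neutral control median and 100% = total signal loss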
Target sequence (P42568 whole entry, looked up): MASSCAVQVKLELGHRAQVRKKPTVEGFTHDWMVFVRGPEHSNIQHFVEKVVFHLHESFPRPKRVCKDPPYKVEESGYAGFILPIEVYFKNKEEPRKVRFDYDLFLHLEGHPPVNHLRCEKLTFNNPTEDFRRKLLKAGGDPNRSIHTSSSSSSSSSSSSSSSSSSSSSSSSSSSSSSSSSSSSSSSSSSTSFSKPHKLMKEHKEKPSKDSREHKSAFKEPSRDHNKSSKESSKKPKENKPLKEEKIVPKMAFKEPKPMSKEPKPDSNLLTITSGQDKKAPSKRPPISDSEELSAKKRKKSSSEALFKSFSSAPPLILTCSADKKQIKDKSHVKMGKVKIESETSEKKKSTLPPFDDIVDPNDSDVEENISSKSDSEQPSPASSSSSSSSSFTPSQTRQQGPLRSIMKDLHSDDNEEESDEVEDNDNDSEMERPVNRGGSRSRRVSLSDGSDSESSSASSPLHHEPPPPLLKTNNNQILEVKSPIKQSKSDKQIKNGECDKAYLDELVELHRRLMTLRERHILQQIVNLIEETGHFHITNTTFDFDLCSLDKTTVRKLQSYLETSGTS
rRNA inh HTS – inhibitors of bacterial rRNA selective over humanized ribosomes | actives 1.6% (n = 350,000) | GFP signal change (wild-type ribosome), % (test concentration not listed) | E. coli WT GFP vs humanized-ribosome RFP mutants, fluorescence, 24 h; stronger effect = lower value; DMSO median 0, no signal -100;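 active means significant combined selectivity score with lowered wild-type GFP, culture density cut under 30%, mutant RFP and density less affected; inactive means any of these conditions unmet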
Wnt act – activates Wnt/beta-catenin signaling in a reporter cell assay | activation, % at 9.35 µM | AID 743398 | actives 1.2% (n = 300,000) | activator, plate reader; in the data active means activation above about 30%, passing the limit was not always enough; inconclusive means no clear call, values can overlap the other calls;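 further: 0% = neutral control wells and 100% = positive control wells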
MITF act – increases MITF-driven TRPM1 promoter luciferase signal; SK-MEL-5 TRPM1-promoter luciferase, 24 h; % of positive control, neutral wells = 0; activation, % at 12.5 µM; actives 0.75% (n = 300,000);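 active means mean activation of at least 80% with every replicate also reaching 80%; inconclusive means mean reaches 80% but some replicate falls short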;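 further: 0% = neutral control wells and 100% = parthenolide positive control wells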
esBAF inh – blocks esBAF chromatin remodeling in mouse ES cells; Bmi1-luciferase knock-in reporter, 24 h; 100% = twice the neutral-well signal; reporter increase, % at 12.5 µM; actives 2% (n = 350,000); in the data active means activation above about 40%; inconclusive means no clear call, values can overlap the other calls;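 further: 0% = median of the plate's neutral control wells and 100% = double that signal; a rise in the Bmi1 reporter signal indicates esBAF inhibition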
The depositor's hits bear a star; ? = inconclusive; / = no result given.

SMILES | AF4-AF9 inh | rRNA inh HTS | Wnt act | MITF act | esBAF inh
CC(C)(C)c1cc(C(c2cccnc2)N2CCN(CCO)CC2)cc(C(C)(C)C)c1O (stereo not given) | ? | -30* | 1 | -79 | -7
CCc1ccc(-c2cc(C(=O)N/N=C/c3ccco3)[nH]n2)cc1 | -4 | -20* | 3 | 37 | /
O=C(NC1CCCCC1)N(c1ccccc1)c1nnc(-c2cccc([N+](=O)[O-])c2)s1 | 7 | 4 | 12 | / | 66*
C[C@@H]1CN([C@H](C)CO)C(=O)c2cc(NC(=O)C3CC3)ccc2O[C@@H]1CN(C)CC1CC1 | 0 | 3 | / | / | 0
CC(C)Cc1ccc(C2=CSC3=NCCN23)cc1 | 14 | -15 | -6 | -13 | 0
NC(=O)c1ccc(-c2noc(-c3cccc(Cl)c3)n2)cc1 | -2 | 24 | 36* | 125* | 40
COCOc1ccc(-c2cc(=O)c3c(O)cc(OCOC)cc3o2)cc1 | 1 | -2 | 15 | / | 88*
Cc1cc(NC(=O)C2CC(c3c(F)cccc3Cl)=NO2)n(-c2ccccc2)n1 (stereo not given) | -1 | -9 | 0 | -14 | /
CCC(=O)C1CCCN(C(=O)CCc2nnc(C3(c4ccc(Cl)cc4)CCC3)o2)C1 (stereo not given) | 1 | -4 | 18 | 44 | 50*
O=C(Nc1ccc2c(c1)[C@@H]1C[C@H](CC(=O)N3CCOCC3)O[C@@H](CO)[C@@H]1O2)C1CCC1 | / | 2 | / | / | -7
Cc1cc(C)c2c(N)c(C(=O)NN)sc2n1 | 1 | -10 | 4 | 17 | /
c1csc(-c2nc3ccccc3s2)c1 | -2 | 2 | 13 | 79 | 47*
CCn1c(SCC(=O)Nc2ccc(OC)cc2)nc2c1c(=O)n(C)c(=O)n2C | -3 | 2 | -3 | / | 1
CCN1CCN(c2cc3c(nn2)Oc2ccccc2N3C)CC1 | / | / | / | 82* | /
O=c1[nH]c(CSc2ccccn2)nc2c1cnn2-c1ccccc1 | / | / | 10 | 32 | /
NC(=O)c1ccsc1NC(=O)COc1ccccc1 | 5 | -17 | -3 | 70 | 65*
N#C/C(=C\c1ccc(OCc2ccc(F)cc2)cc1)C(=O)Nc1cccc(C(=O)O)c1 | -19 | -3 | 51* | 66 | 33
C/C(=N\NC(=O)COc1ccccc1-c1ccccc1)c1cccnc1 | 5 | -40* | 0 | 5 | /
CCSc1nnc2c(n1)OC(C)(C)Nc1ccccc1-2 | -2 | -1 | 19 | 12 | 48*
CC(C)Oc1ccc(CNC(=O)Oc2ccccc2)cc1 | -2 | -8 | -1 | 92* | -3
O=C(NC(=S)Nc1ncc(Br)cc1Br)c1cncc(Br)c1 | / | / | -2 | 14 | 1
COc1ccc(/C=C/C(=O)Nc2ccccc2F)cc1S(=O)(=O)N1CCOCC1 | 0 | -20* | -3 | 21 | 18
COc1ccccc1-c1ccc2c(c1)O[C@H](CN(C)S(=O)(=O)c1ccc(C)cc1)[C@H](C)CN([C@H](C)CO)S2(=O)=O | 1 | 2 | / | / | 14
CCCC(=O)Nc1ccc(C(=O)COC(=O)C2CC2)cc1 | -2 | 1 | 48* | 73 | 39
CCOc1ccccc1N(C)C(=O)c1cn(CC)c(=O)c2cc(OC)c(OC)cc12 | -2 | 4 | 1 | 12 | -4
SMILES | AF4-AF9 inh | rRNA inh HTS | Wnt act | MITF act | esBAF inh
Cc1ccc(CNC(=O)COC(=O)c2cnccn2)cc1 | 4 | 3 | -1 | -11 | /
COc1ccc2[nH]cc(C(=O)CNc3nc(C)cs3)c2c1 | / | / | 42* | / | 70*
CCSc1cc(N2CCOCC2)nc(-c2ccc(Cl)cc2)n1 | 2 | 10 | -1 | 0 | /
NC(=O)c1ccccc1OCC(=O)Nc1ccc2c(c1)OCCO2 | -9 | 5 | 22 | 96* | ?
COCCn1c(C)nnc1SCC(=O)Nc1ccccc1[N+](=O)[O-] | 0 | -1 | 51* | -8 | /
Cc1cc(C)n(CC(C)NC(=O)c2cc(COc3ccc(F)c(F)c3)on2)n1 (stereo not given) | 1 | 0 | 12 | 67 | 62*
O=C(CCCN1CCC(C(=O)c2ccc(F)cc2)CC1)c1ccc(F)cc1 | -1 | 3 | 1 | -1 | -2
N#C/C(=C\c1ccc[nH]1)C(=O)Nc1ccccc1F | 0 | -10 | 33* | 19 | 71*
O=C(NC(=S)Nc1ccccn1)c1ccccc1 | -3 | -3 | 39* | 33 | 4
CCCCc1ccc(NC(=O)COCC)cc1 | / | / | / | / | 33
C[C@@H]1CN([C@@H](C)CO)C(=O)c2cc(NS(=O)(=O)c3ccc(F)cc3)ccc2O[C@H]1CN(C)S(=O)(=O)c1ccccc1 | / | -4 | / | / | -4
CCCc1cc(C(=O)N2CCN(C(c3ccccc3)c3ccccc3)CC2)no1 | 50* | -1 | 2 | 1 | 11
COc1cccc(/C=N/NC(=S)NC2CC3CC2C2C=CCC32)c1O (stereo not given) | / | 15 | -2 | / | /
COc1ccccc1-c1nc(COc2ccc(Cl)cc2Cl)no1 | 0 | -21 | 54* | 149* | /
O=C(COC(=O)c1c(Cl)cccc1Cl)NC1CCCCC1 | -3 | -13 | 0 | 5 | /
Clc1ccc2[nH]c(-c3ccccc3)cc2c1 | / | / | / | 46 | 60*
O=C(C[C@@H]1CC[C@@H]2[C@H](COC[C@H](O)CN2C(=O)Nc2ccc(F)cc2)O1)NCCCN1CCOCC1 | -18 | 4 | / | / | -1
CCc1cc2c(SC(C)C(=O)NC3CCCC3)ncnc2s1 (stereo not given) | -1 | -18 | -2 | -5 | -4
O=C(/C=C1\NCC2c3ccccc3CCN2C1=O)c1ccccc1 (stereo not given) | / | / | / | / | 49*
Nc1nnc(-c2cccc([N+](=O)[O-])c2)o1 | -43 | 0 | 2 | 13 | /
Cc1ccccc1C(=O)NC(=S)Nc1ncccn1 | -7 | 7 | 3 | 39 | 47*
ClC1(Cl)CC1CSc1nc2ccccc2[nH]1 (stereo not given) | -3 | -28* | 9 | 66 | /
Cc1ccc(NC(=O)Nc2ccc3c(c2)C(=O)N(C)[C@H]2CC[C@@H](CC(=O)O)O[C@H]2CO3)cc1 | -6 | -1 | / | / | -2
COC(=O)C[C@@H]1CC[C@H]2[C@@H](COC[C@H](O)CN2C(=O)Nc2cccc(F)c2)O1 | 1 | -4 | / | / | 20
Cc1ncc(S(=O)(=O)c2ccccc2)c(-c2ccccc2Cl)n1 | / | / | -1 | -1 | -3
SMILES | AF4-AF9 inh | rRNA inh HTS | Wnt act | MITF act | esBAF inh
CCc1cc2c(nc1CC)CCCN2S(=O)(=O)c1ccc(OC)cc1 | -4 | -43 | -15 | / | /
COc1cccc(N2CC(O)Cn3c2nc2c3c(=O)[nH]c(=O)n2C)c1 (stereo not given) | 3 | -7 | -1 | -6 | 0
C(/C=C/c1ccccn1)=C\c1ccccc1 | 0 | -6 | 42* | 65 | /
CN1CCN(C(=O)C[C@H]2CC[C@H]3[C@@H](COC[C@@H](O)CN3C(=O)Nc3ccc(F)cc3)O2)CC1 | -4 | 5 | / | / | -3
CCOC(=O)CC(=O)CSc1nc2c(sc(=S)n2-c2ccc(OCC)cc2)c(=O)[nH]1 | -3 | -28* | -1 | -5 | -6
O=C(Cn1cc2c(n1)CCCC2)Nc1cc(-c2cccc(Cl)c2)no1 | -1 | -19 | 6 | / | 51*
CC(Oc1ccc2c(-c3ccccc3)cc(=O)oc2c1)C(=O)N[C@H](Cc1c[nH]c2ccccc12)C(=O)O (stereo not given in full) | -1 | -24* | 2 | -17 | 1
O=C(Nc1ccc(Cl)cc1Cl)c1ccc2c(c1)OCCO2 | 0 | -2 | 52* | 50 | -5
